The list is not random: actives were taken first. Their share in the collection is about 0.96%.
TRPV1 PAM: enhances activation of the human vanilloid receptor TRPV1; Q8NER1; TRPV1-expressing cells, Fluo-8 calcium influx, capsaicin EC20 potentiation; potentiation, % at 8.33 µM; 0.02% of 320,000 active; AID 540277; in the data active = potentiation above about 80%; inconclusive = between about 30% and that limit; note: 0% is about no effect
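Fluo-8 calcium influx in TRPV1-expressing cells, kinetic read (ex 480/em 520 nm). Compound added and read 3 min for agonist activity, followed by capsaicin at EC20 final and 2 min further read for enhancement.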
TRPML1 inh: blocks the human TRPML1 channel; TRPML1-inducible cells, Ca2+ dye fluorescence, FDSS; active compounds read low; inhibition of EC80 agonist-evoked calcium signal; Q9GZU1; 0.02% of 390,000 active; activity change, negative = inhibition, % (concentration not given with the values); in the data active = activity change below about -50%; inconclusive = between about -30% and that limit;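 note: stimulus is agonist 54-4 at its EC80 concentration; % is set by controls: 0 for no effect and ±100 for the full control effect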
Target sequence (Q9GZU1 whole entry, looked up): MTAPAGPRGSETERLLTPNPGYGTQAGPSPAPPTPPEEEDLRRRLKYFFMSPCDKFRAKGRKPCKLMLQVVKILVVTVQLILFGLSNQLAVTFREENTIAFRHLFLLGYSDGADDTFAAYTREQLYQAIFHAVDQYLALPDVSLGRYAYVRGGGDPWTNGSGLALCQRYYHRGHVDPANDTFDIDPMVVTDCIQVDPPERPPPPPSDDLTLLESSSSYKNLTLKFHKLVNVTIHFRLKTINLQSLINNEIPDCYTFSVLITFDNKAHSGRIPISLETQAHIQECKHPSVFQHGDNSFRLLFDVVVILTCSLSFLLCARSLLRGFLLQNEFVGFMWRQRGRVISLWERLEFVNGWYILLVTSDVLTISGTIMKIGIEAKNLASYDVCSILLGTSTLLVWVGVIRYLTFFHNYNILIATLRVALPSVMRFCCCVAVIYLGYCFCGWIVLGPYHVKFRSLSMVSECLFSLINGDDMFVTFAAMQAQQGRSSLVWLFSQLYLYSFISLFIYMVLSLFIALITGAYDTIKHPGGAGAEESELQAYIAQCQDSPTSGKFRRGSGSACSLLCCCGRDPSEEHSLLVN
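Calcium fluorescence in TRPML1-DL cells induced overnight with Tet: a 110 s read after compound pin addition, then a 110 s antagonist read after challenge with 54-4 at 4 uM final (EC80).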
TRPML1 agonist: human mucolipin-1 channel agonism | TRPML1-expressing cells, Ca2+ dye fluorescence, FDSS | 0.12% of 410,000 active | activation, % (no concentration beside the values); in the data active = activation above about 50%; inconclusive = mostly about 30% to 49%; note: 0% is about no effect
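Agonist activity was taken from a 110 s kinetic Ca2+ dye read on the FDSS after pinning compounds onto TRPML1-DL cells. The cells were seeded at 1,500/well with Tet inducer, incubated about 16 h, then dye-loaded at room temperature.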
TRHR PAM: allosteric enhancers of human TRH receptor; TRHR cells, fluo-8 calcium fluorescence, EC20 TRH enhancement; enhancement, % at 2 µM; 0.66% of 360,000 active; in the data active = enhancement above about 30%; note: 0% is about no effect
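TRHR-expressing cells loaded with fluo-8 calcium dye were read kinetically (ex 480/em 530) during compound addition, then stimulated with an EC20 of TRH (10 nM final). Enhancement of the Gq-mediated intracellular calcium response was scored.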
TRHR agonist: agonists of human TRH receptor; P34981; 0.18% of 360,000 active; TRHR cells, calcium flux fluo-8, FDSS agonist mode; activation, % at 2 µM; in the data active = activation above about 30%; note: 0% is about no effect
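Fluo-8-loaded TRHR cells; 10 s baseline, compound added, kinetic Ca2+ fluorescence read 1/s, agonist mode.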
TRPV1 ag: agonists of human vanilloid receptor 1 (TRPV1); Q8NER1; TRPV1-expressing cells, Fluo-8 calcium influx, agonist mode; activation, % at 8.33 µM; 0.19% of 320,000 active; AID 540275; in the data active = activation above about 80%; inconclusive = between about 30% and that limit; note: 0% is about no effect
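Fluo-8 calcium influx in TRPV1-expressing cells, kinetic read (ex 480/em 520 nm). Compound added and read 3 min for agonist activity, followed by capsaicin at EC20 final and 2 min further read for enhancement.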
* hit, by the source's call; i = inactive; ? = inconclusive; · = no result shown.

SMILES	TRPV1 PAM	TRPML1 inh	TRPML1 agonist	TRHR PAM	TRHR agonist	TRPV1 ag
COc1ccccc1N1CCN(C(=O)c2cnn(-c3cccc(Cl)c3)c2C2CCN(C(=O)OC(C)(C)C)CC2)CC1	·	-12	67*	-3	0	·
C/C(=N/Nc1ccccc1[N+](=O)[O-])c1ccc([N+](=O)[O-])cc1	11	42	1	6	-1	2
Cc1cc2oc(=O)cc(CN3CCC(C)CC3)c2cc1Cl	-8	7	0	30*	0	10
Cc1cnccc1/C=C/c1ccc(N)cc1	·	·	5	·	·	·
C=CCn1c(SCC#N)nc2ccc(Cl)cc2c1=O	·	·	-1	·	·	·
Cc1nc2ccccc2c(=O)n1NC(=O)C1CC1C (stereo not given)	-7	-2	-1	-3	0	0
CCc1ccccc1N1CCN(S(=O)(=O)c2ccc(F)c(C)c2)CC1	2	-3	4	-5	1	0
CC(C)CC(N)c1cn([C@@H](CCC(=O)O)C(=O)N2CCNCC2)nn1 (stereo not given in full)	-7	14	0	-2	0	-3
C#CCN1C(=O)S/C(=C\c2ccc(-c3ccc(Cl)c(C(=O)O)c3)o2)C1=O	0	·	·	32*	1	-3
CCCn1c(=O)c2sccc2n2c(CCCC(=O)NC3CCCCC3)nnc12	·	16	-1	0	0	·
O=C(Nc1ccccc1Oc1ccccc1)c1cc([N+](=O)[O-])ccc1Cl	-4	2	2	41*	-1	14
CCc1cccc2c(C(O)c3c[nH]c4ccccc34)c[nH]c12 (stereo not given)	·	·	12	·	·	·
O=[N+]([O-])c1cccnc1N1CCOCC1	8	24	1	4	0	-1
C[n+]1ccc(/C=C/c2cc[n+](C)c3ccccc23)c2ccccc21	·	·	-1	·	·	·
COc1ccccc1CN1CCCCC1C(=O)O (stereo not given)	0	4	-1	41*	0	2
CN(CC(=O)N1CCCC1)S(=O)(=O)c1ccc(Cl)cc1	4	-4	0	30*	0	-1
Cc1cc(C)cc(NC(=O)Cc2csc(COc3cccc(C)c3)n2)c1	·	0	2	38*	0	·
COc1cc(F)c(S(=O)(=O)N2CCN(S(=O)(=O)c3ccc4c(c3)OCCO4)CC2)c(F)c1	·	·	·	2	2	·
Cc1sc2ncn(CC(=O)NCCCC(=O)N3CCN(Cc4ccc5c(c4)OCO5)CC3)c(=O)c2c1C	2	10	0	31*	0	-1
COc1cccc(C(c2sc3ncnn3c2O)N2CCN(C(=O)c3ccco3)CC2)c1 (stereo not given)	-7	9	0	37*	-1	-1
O=C(NCc1ccccc1)c1nc[nH]c1C(=O)NCc1ccccc1	0	13	3	33*	0	5
COc1ccc(/C=C/c2ccccn2)cc1	·	·	0	·	·	·
O=C(OCCF)N1CCN(/[N+]([O-])=N/Oc2ccc([N+](=O)[O-])cc2[N+](=O)[O-])CC1	·	-6	1	·	·	·
CC(=O)c1sc2nc(-c3cccs3)cc(C(F)(F)F)c2c1N	2	-4	?	10	41*	23
Cc1ccc(C)c(N2CCN(S(=O)(=O)c3cnc(N)nc3)CC2)c1	·	-6	1	3	-1	·
CCOc1ccc(OCC)c(S(=O)(=O)n2cnc(C)c2)c1	-12	19	0	32*	0	13
NC(=O)C1CCN(C(=O)CCSCc2ccccc2)CC1	-16	2	0	6	0	?
CCCCn1c(C)cc2c(c1=O)C1O[C@](c3ccsc3)(Cc3ccccc31)O2	i	·	·	33*	0	i
Cc1cccc(NC(=O)c2ccc(S(=O)(=O)C(F)F)cc2)c1C	12	-5	1	-8	-1	87*

From PubChem
